For part of these data: Entries with a potency or affinity are not part of this list. The source made the active and inactive calls. Unless noted, how the calls were made is not given here.
Columns and labels:
[1] = antimalarial activity against Dd2 strain (AID 2302;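 active means growth inhibition above 50% at the single 2 µM test dose, taken to imply half-maximal potency below 2 µM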;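 further: 0% = DMSO untreated growth and 100% = chloroquine plus artemisinin killed control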); conditions: P. falciparum Dd2 in RBCs, LDH growth readout, 72 h; at 2 µM; active compounds read high
[2] = HepG2 cytotoxicity, primary screen, cytotoxicity control for P. falciparum antimalarial project, cell-based, ATP luminescence (AID 2303;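 active means inhibition above 50%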;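 further: 0% = DMSO wells and 100% = digitonin-killed cells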); conditions: HepG2 viability, 24-48 h, at 10 µM, active compounds read high
[3] = target: L-lactate dehydrogenase (Plasmodium falciparum (isolate CDC / Honduras)) (UniProt Q27743); experiment: PfLDH activity inhibition – cell lysate, 3D7 strain, counter-screen for P. falciparum growth inhibition project (AID 2304);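 further: 0% = vehicle and 100% = reference inhibitor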; conditions: P. falciparum 3D7 crude extract, LDH APAD/NBT absorbance; at 2 µM; active compounds read high
[4] = inhibition of 3D7 malaria parasite growth – strain 3D7 (AID 2306);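 further: 0% = DMSO wells and 100% = chloroquine plus artemisinin control wells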; conditions: P. falciparum 3D7 erythrocytic growth, LDH absorbance, 72 h; at 2 µM; active compounds read high
[5] = target: Calcium-dependent protein kinase 1 (Plasmodium falciparum (isolate 3D7)) (UniProt P62344); experiment: PfCDPK1 kinase inhibitors, biochemical, TCAMS library (AID 1159585; cut-off not given, nearly all actives have IC50 up to about 0.98 µM;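 further: inhibitors leave more ATP so luminescence rises with inhibition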); conditions: recombinant PfCDPK1, Kinase-Glo ATP depletion luminescence
[6] = target: Plasmodium falciparum protein kinase 6 (PK6, PF3D7_1337100) (UniProt Q8IDW1); experiment: PfPK6 kinase inhibitors, biochemical, TCAMS library (AID 1159586); conditions: recombinant PfPK6, Kinase-Glo ATP depletion luminescence
[7] = target: Protein kinase 7 (PK7), Plasmodium falciparum 3D7 (PF3D7_0213400) (UniProt Q7YTF7); experiment: inhibition of Plasmodium PK7 catalytic activity – biochemical, TCAMS antimalarial set, Kinase-Glo luminescence (AID 1159587); conditions: recombinant PfPK7, Kinase-Glo ATP depletion luminescence
[8] = target: Calcium-dependent protein kinase 4 (Plasmodium falciparum (isolate 3D7)) (UniProt Q8IBS5); experiment: PfCDPK4 kinase inhibitors, biochemical, TCAMS library (AID 1159588; cut-off not given, nearly all actives have IC50 up to about 0.91 µM); conditions: recombinant PfCDPK4, Kinase-Glo ATP depletion luminescence
Sequence of Calcium-dependent protein kinase 4 (Plasmodium falciparum (isolate 3D7)) (Q8IBS5 whole entry, looked up): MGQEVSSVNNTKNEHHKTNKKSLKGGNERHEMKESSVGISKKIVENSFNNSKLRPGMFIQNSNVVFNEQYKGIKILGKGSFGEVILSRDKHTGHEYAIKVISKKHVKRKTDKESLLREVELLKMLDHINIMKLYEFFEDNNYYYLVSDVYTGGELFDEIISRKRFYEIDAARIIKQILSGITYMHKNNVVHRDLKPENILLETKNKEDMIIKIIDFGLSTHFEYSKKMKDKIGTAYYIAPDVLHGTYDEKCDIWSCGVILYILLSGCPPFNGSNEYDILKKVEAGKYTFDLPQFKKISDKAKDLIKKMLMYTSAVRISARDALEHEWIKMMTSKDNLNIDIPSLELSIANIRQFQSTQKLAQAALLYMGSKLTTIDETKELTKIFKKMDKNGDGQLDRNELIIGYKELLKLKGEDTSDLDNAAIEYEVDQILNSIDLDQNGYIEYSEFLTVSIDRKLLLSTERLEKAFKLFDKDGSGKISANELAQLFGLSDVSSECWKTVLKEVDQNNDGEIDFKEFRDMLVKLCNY

Sequence of Calcium-dependent protein kinase 1 (Plasmodium falciparum (isolate 3D7)) (P62344 whole entry, looked up): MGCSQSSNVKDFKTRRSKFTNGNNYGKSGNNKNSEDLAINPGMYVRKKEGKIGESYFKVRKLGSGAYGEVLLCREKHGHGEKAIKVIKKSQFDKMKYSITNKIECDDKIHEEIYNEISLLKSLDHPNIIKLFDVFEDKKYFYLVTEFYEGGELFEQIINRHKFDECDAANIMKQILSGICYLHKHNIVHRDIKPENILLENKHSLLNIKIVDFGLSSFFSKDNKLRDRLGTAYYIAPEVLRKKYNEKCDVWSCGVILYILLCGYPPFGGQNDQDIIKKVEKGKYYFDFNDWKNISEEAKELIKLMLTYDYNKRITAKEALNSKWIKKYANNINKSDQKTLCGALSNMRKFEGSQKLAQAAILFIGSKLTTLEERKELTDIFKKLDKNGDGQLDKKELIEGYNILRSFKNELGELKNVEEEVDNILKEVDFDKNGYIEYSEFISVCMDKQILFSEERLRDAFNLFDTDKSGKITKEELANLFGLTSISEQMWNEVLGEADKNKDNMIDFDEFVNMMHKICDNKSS
Sequence of Plasmodium falciparum protein kinase 6 (PK6, PF3D7_1337100) (Q8IDW1 1-305): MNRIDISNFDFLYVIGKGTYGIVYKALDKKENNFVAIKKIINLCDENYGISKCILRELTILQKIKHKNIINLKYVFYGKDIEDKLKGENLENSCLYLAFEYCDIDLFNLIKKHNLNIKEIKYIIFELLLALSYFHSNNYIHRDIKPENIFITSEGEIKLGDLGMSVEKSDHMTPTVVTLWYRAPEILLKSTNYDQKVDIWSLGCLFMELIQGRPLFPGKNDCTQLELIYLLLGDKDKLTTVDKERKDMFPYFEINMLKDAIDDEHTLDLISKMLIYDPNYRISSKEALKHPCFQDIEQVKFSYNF
Sequence of L-lactate dehydrogenase (Plasmodium falciparum (isolate CDC / Honduras)) (Q27743 whole entry, looked up): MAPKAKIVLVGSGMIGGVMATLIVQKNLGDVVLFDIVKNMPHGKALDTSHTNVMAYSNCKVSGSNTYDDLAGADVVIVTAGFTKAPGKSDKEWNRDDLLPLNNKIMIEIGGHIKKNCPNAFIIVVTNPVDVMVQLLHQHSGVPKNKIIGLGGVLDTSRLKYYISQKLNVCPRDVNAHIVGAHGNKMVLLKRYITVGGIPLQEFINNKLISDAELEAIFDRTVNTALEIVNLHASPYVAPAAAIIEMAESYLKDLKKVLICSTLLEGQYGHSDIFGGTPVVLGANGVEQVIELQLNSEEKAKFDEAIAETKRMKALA
Sequence of Protein kinase 7 (PK7), Plasmodium falciparum 3D7 (PF3D7_0213400) (Q7YTF7 1-343): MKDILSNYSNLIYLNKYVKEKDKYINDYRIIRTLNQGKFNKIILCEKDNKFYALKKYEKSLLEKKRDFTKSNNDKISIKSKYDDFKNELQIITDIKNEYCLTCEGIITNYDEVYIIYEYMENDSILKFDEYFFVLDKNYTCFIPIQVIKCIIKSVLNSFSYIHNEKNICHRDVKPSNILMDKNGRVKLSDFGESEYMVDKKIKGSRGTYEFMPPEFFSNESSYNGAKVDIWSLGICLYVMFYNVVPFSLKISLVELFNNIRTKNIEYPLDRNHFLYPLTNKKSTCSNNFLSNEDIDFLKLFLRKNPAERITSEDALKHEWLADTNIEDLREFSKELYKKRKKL

COc1ccc2nc(Nc3nc(-c4ccccn4)cs3)sc2c1
active: growth inhibition [1] 94% | growth inhibition [4] 93%
inactive: inhibition [2] 40% | inhibition [3] 4% | outcome [5] | outcome [6] | outcome [7] | outcome [8]

O=C(NCC1CCN(CC2CCCCC2)C1)c1cc(-c2cccc(C(F)(F)F)c2)cs1 (configuration not stated)
active: growth inhibition [4] 96%
inactive: growth inhibition [1] 21% | inhibition [2] 47% | inhibition [3] -3% | outcome [5] | outcome [6] | outcome [7] | outcome [8]

O=S(=O)(NC1=NCCC1)c1cccc(Nc2nc(C(F)(F)F)nc3ccccc23)c1
inactive: growth inhibition [1] 8% | inhibition [2] 6% | inhibition [3] 0% | outcome [5] | outcome [6] | outcome [7] | outcome [8]
active: growth inhibition [4] 83%

COc1cc(Nc2ccnc3cc(-c4nccs4)ccc23)ccc1OCCCc1nc2ccccc2[nH]1
active: growth inhibition [1] 68% | inhibition [2] 100% | growth inhibition [4] 100%
inactive: inhibition [3] 5% | outcome [5] | outcome [6] | outcome [7] | outcome [8]

Cc1ncc(CN2CCC(C(=O)Nc3ccc(-c4nc5ccccc5o4)cc3)CC2)s1
inactive: inhibition [2] -14% | inhibition [3] 1% | outcome [5] | outcome [6] | outcome [7] | outcome [8]
active: growth inhibition [1] 92% | growth inhibition [4] 82%

O=C(/C=C/c1ccc([N+](=O)[O-])cc1)N1CCC(NS(=O)(=O)c2cccc(C(F)(F)F)c2)CC1
inactive: growth inhibition [1] 8% | inhibition [2] -2% | inhibition [3] -1% | outcome [5] | outcome [6] | outcome [7] | outcome [8]
active: growth inhibition [4] 94%

Cc1ccc(C)c(S(=O)(=O)NCC2CCN(Cc3ccc(O)cc3)CC2)c1
inactive: inhibition [2] 16% | inhibition [3] -6% | outcome [5] | outcome [6] | outcome [7] | outcome [8]
active: growth inhibition [1] 57% | growth inhibition [4] 87%

CCN(CC)CCN(Cc1ccc(-c2ccc(C(F)(F)F)cc2)cc1)C(=O)Cn1c(CCc2c(F)cccc2F)nc(=O)c2ccccc21
active: growth inhibition [1] 61% | growth inhibition [4] 102%
inactive: inhibition [2] 36% | inhibition [3] -3% | outcome [5] | outcome [6] | outcome [7] | outcome [8]

C#CC(C)(CO)N1CCCC1 (configuration not stated)
active: growth inhibition [4] 95%
inactive: growth inhibition [1] 1% | inhibition [2] 10% | inhibition [3] -4% | outcome [5] | outcome [6] | outcome [7] | outcome [8]

CCCCCCNC(=O)C1Cc2c([nH]c3ccc(F)cc23)C2(CCN(Cc3ccccc3)CC2)N1 (configuration not stated)
inactive: growth inhibition [1] 39% | inhibition [2] 11% | inhibition [3] -1% | outcome [5] | outcome [6] | outcome [7] | outcome [8]
active: growth inhibition [4] 97%

Cc1nc2ccc(-c3nc4ccc(N)cc4[nH]3)cc2[nH]1
inactive: inhibition [2] 6% | inhibition [3] -5% | outcome [5] | outcome [6] | outcome [7] | outcome [8]
active: growth inhibition [1] 80% | growth inhibition [4] 94%

CC(C)COc1cc(C(=O)Nc2cnc3ccccc3c2)ccc1[N+](=O)[O-]
inactive: inhibition [2] 19% | inhibition [3] -1% | outcome [5] | outcome [6] | outcome [7] | outcome [8]
active: growth inhibition [1] 56% | growth inhibition [4] 97%

COc1ccc(Cn2c(Nc3cccc(C(F)(F)F)c3)nc3cc(C(=O)NCCCN(C)C)ccc32)cc1Cl
active: growth inhibition [4] 90%
inactive: growth inhibition [1] 3% | inhibition [2] 15% | inhibition [3] -7% | outcome [5] | outcome [6] | outcome [7] | outcome [8]

CS(=O)(=O)Nc1ccc2[nH]cc(C3CCN(CCCCCNC(=O)/C=C/c4ccc(Cl)c(Cl)c4)CC3)c2c1
inactive: growth inhibition [1] 0% | inhibition [2] 1% | inhibition [3] 5% | outcome [5] | outcome [6] | outcome [7] | outcome [8]
active: growth inhibition [4] 101%

Nc1nc(N)c2cc(S(=O)(=O)c3ccc4ccccc4c3)ccc2n1
active: growth inhibition [1] 51% | growth inhibition [4] 95%
inactive: inhibition [2] 14% | inhibition [3] 3% | outcome [5] | outcome [6] | outcome [7] | outcome [8]

COc1cccc(CCNCc2ccc(-c3cccc(CNC4CCCC4)c3)cc2)c1
inactive: growth inhibition [1] 45% | inhibition [2] 14% | inhibition [3] -4% | outcome [5] | outcome [6] | outcome [7] | outcome [8]
active: growth inhibition [4] 101%

CCC1(c2ccccc2)N=C(N)N(CCCc2ccccc2)C1=O (configuration not stated)
inactive: inhibition [2] 17% | inhibition [3] 1% | outcome [5] | outcome [6] | outcome [7] | outcome [8]
active: growth inhibition [1] 96% | growth inhibition [4] 90%

c1ccc(CNc2nc(NCCc3cnc[nH]3)nc(NCc3cccc4ccccc34)n2)cc1
inactive: growth inhibition [1] 1% | inhibition [2] 9% | inhibition [3] -4% | outcome [5] | outcome [6] | outcome [7] | outcome [8]
active: growth inhibition [4] 91%

Cc1c(-c2cccc(C(C)(C)NC3CCN(Cc4ccccc4)CC3)c2)cnc(N)c1C
active: growth inhibition [4] 100%
inactive: growth inhibition [1] 39% | inhibition [2] 14% | inhibition [3] -6% | outcome [5] | outcome [6] | outcome [7] | outcome [8]

CNC(=O)Cc1ccc(C(=O)Nc2cccc(-c3cccc(-c4nc5c(C)cccc5[nH]4)c3)c2)cc1
active: growth inhibition [1] 53% | growth inhibition [4] 96%
inactive: inhibition [2] 15% | inhibition [3] 0% | outcome [5] | outcome [6] | outcome [7] | outcome [8]

CC(C)(C(=O)Nc1ccc(C2CCC(NCC3CC3)CC2)c(Cl)c1)c1cccc(OC(F)F)c1 (configuration not stated)
inactive: growth inhibition [1] 23% | inhibition [2] 34% | inhibition [3] -4% | outcome [5] | outcome [6] | outcome [7] | outcome [8]
active: growth inhibition [4] 99%

O=C(Nc1cccc(CN2CCCN(Cc3ccc(O)cc3)CC2)c1)c1cc2ccccc2s1
inactive: inhibition [2] 27% | inhibition [3] -7% | outcome [5] | outcome [6] | outcome [7] | outcome [8]
active: growth inhibition [1] 90% | growth inhibition [4] 100%

CCCC(CNC(=O)c1cc2c(Cl)cc(Cl)cc2[nH]1)CNc1cc(=O)c2ccccc2[nH]1 (configuration not stated)
inactive: inhibition [2] 9% | inhibition [3] -5% | outcome [5] | outcome [6] | outcome [7] | outcome [8]
active: growth inhibition [1] 94% | growth inhibition [4] 100%

Cc1ccc(C(C)C)c(Oc2ccc3nc(N)nc(N)c3c2)c1
inactive: growth inhibition [1] 33% | inhibition [3] 2% | outcome [5] | outcome [6] | outcome [7] | outcome [8]
active: inhibition [2] 61% | growth inhibition [4] 96%

Cc1cccc2[nH]c(-c3cccc(-c4cccc(NC(=O)CNC(=O)c5ccc(O)cc5)c4)c3)nc12
active: growth inhibition [4] 94%
inactive: growth inhibition [1] 49% | inhibition [2] 9% | inhibition [3] -1% | outcome [5] | outcome [6] | outcome [7] | outcome [8]

COc1ccc(Nc2nccc(NCCNC(=O)Nc3cc(C)ccc3C)n2)cc1
active: growth inhibition [4] 85%
inactive: growth inhibition [1] -3% | inhibition [2] 10% | inhibition [3] 2% | outcome [5] | outcome [6] | outcome [7] | outcome [8]

O=C(Nc1cccc(-c2ccc(-c3nc4ccc(C(F)(F)F)cc4[nH]3)cc2)c1)c1ccoc1
active: inhibition [2] 76% | growth inhibition [4] 98%
inactive: growth inhibition [1] 42% | inhibition [3] -4% | outcome [5] | outcome [6] | outcome [7] | outcome [8]

Cc1[nH]c(C)c(-c2ccc(C(=O)c3ccc(Cl)cc3)cc2)c(=O)c1Cl
inactive: inhibition [2] -1% | inhibition [3] 4% | outcome [5] | outcome [6] | outcome [7] | outcome [8]
active: growth inhibition [1] 95% | growth inhibition [4] 98%

NCCNc1ccnc2cc(Cl)ccc12
active: growth inhibition [1] 54% | growth inhibition [4] 101%
inactive: inhibition [2] 9% | inhibition [3] 4% | outcome [5] | outcome [6] | outcome [7] | outcome [8]

CCCN(C(=O)c1ccccc1C)c1nnc(-c2cccc(C)c2)s1
active: growth inhibition [1] 67% | growth inhibition [4] 91%
inactive: inhibition [2] 8% | inhibition [3] -4% | outcome [5] | outcome [6] | outcome [7] | outcome [8]

COc1ccc(Nc2nccc(N3CCC(NC(=O)Nc4cc(C)ccc4C)C3)n2)cc1 (configuration not stated)
active: growth inhibition [4] 91%
inactive: growth inhibition [1] 37% | inhibition [2] 10% | inhibition [3] -8% | outcome [5] | outcome [6] | outcome [7] | outcome [8]

O=C(NC1CCN(Cc2ccccc2)CC1)c1cccc(Nc2nc(-c3ccccc3)cs2)c1
active: inhibition [2] 70% | growth inhibition [4] 84%
inactive: growth inhibition [1] 3% | inhibition [3] 3% | outcome [5] | outcome [6] | outcome [7] | outcome [8]

CCc1cc(N2CCN(c3ccccc3F)CC2)nc(SCc2ccc(C(=O)NC3CC3)o2)n1
active: growth inhibition [1] 94% | growth inhibition [4] 90%
inactive: inhibition [2] 9% | inhibition [3] 1% | outcome [5] | outcome [6] | outcome [7] | outcome [8]

Cc1cccc2[nH]c(-c3ccc(-c4cccc(NC(=O)Nc5ccccc5)c4)cc3)nc12
inactive: growth inhibition [1] 14% | inhibition [2] 18% | inhibition [3] 9% | outcome [5] | outcome [6] | outcome [7] | outcome [8]
active: growth inhibition [4] 101%

CN1CCC(OC(=O)c2cc3cc(-c4ccccc4)ccc3n2S(=O)(=O)c2ccccc2)CC1
inactive: growth inhibition [1] 10% | inhibition [2] 31% | inhibition [3] -5% | outcome [5] | outcome [6] | outcome [7] | outcome [8]
active: growth inhibition [4] 88%

CSc1ccc2ccccc2c1CCNCCCCNCCc1c(SC)ccc2ccccc12
inactive: inhibition [3] 3% | outcome [5] | outcome [6] | outcome [7] | outcome [8]
active: growth inhibition [1] 60% | inhibition [2] 99% | growth inhibition [4] 101%

CC1CCCCN1Cc1cccc(-c2c[nH]c3nc(NC4CCCC4)ncc23)c1 (configuration not stated)
active: growth inhibition [4] 93%
inactive: growth inhibition [1] 14% | inhibition [2] -1% | inhibition [3] -2% | outcome [5] | outcome [6] | outcome [7] | outcome [8]

O=C(NCc1ccc(F)cc1)c1cc(Br)cc(N2CCN(c3ccncc3)CC2)c1
active: growth inhibition [1] 59% | growth inhibition [4] 80%
inactive: inhibition [2] 36% | inhibition [3] -2% | outcome [5] | outcome [6] | outcome [7] | outcome [8]

c1ccc(-c2nc(NC3CCCCC3)cc(C3CC3)n2)nc1
inactive: inhibition [2] 35% | inhibition [3] 2% | outcome [5] | outcome [6] | outcome [7] | outcome [8]
active: growth inhibition [1] 76% | growth inhibition [4] 97%

Reference: PubChem BioAssay
